Reference: PubChem BioAssay (NCI)
The panel holds about 83,000 compounds, 20% with a hit somewhere; the sample as a whole holds those more often.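 Percent growth is the endpoint: 0 to 100 indicates growth inhibition (40 means 60% inhibition), 0 means no net growth, and negative values indicate cell death.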 The source made the active and inactive calls.

Test system: M14 melanoma
Assay: NCI-60 one-dose screen, 48 h (100 = growth as untreated, 0 = no growth, -100 = all killed)
Settings: 10 µM unless noted
Experimental: Growth inhibition of the M14 human tumor cell line is measured as a screen for anti-cancer activity. Cells are grown in 96 well plates and exposed to the test compound for 48 hours. Compounds are tested at a single concentration, which is 10^-5 M for most compounds. The reported endpoint is percent growth (GI% or GIPRCNT), where numbers from 0 - 100% represent growth inhibition, and numbers from -100% - 0 represent cell death. For example, a value of 40 represents 60% growth inhibition. A value of 0 means no net growth occurred over the course of the experiment. A value of -40 indicates 40% of cells at the beginning of the experiment died by the end of the experiment. A value of -100 means all cells are dead at the end of the experiment.
NCI-60 Human Tumor Cell Lines Screen was performed using the standard one-dose NCI protocol, which is described in more detail at https://dtp.cancer.gov/discovery_development/nci-60/default.htm.
Compounds with GIPRCNT values below 10 were considered active. Activity score was based on GIPRCNT using the following formula: […]
Score is 0 for GIPRCNT values of 100 or above, 50 for GIPRCNT values of 0, and 100 for GIPRCNT values of -100.

| Compound | growth |
| --- | --- |
| COc1ccc(/C=C\c2cc(OC)c(OC)c(OC)c2)cc1OC(=O)c1cccc(Cn2cc(CCOC(=O)c3cccc(Cn4nnc5c4C(=O)c4ccccc4C5=O)c3)nn2)c1 | -0.552% (active) |
| N[C@H]1CN(C(=O)c2cc3cc(Br)c(F)c(F)c3[nH]2)C[C@@H]1O | 97.2% (inactive) |
| CCN(CC)c1ccc(/C=C2\Oc3ccc(O)c(I)c3C2=O)cc1 | 28.7% (inactive) |
| Cc1ccc(S(=O)(=O)n2cc(C(=O)C(=O)N3CCOCC3)c3ccccc32)cc1 | 91.4% (inactive) |
| O=C(NCc1cn(Cc2cccc(Oc3ccccc3)c2)nn1)c1cccnc1Nc1ccc(F)cc1 | 48.1% (inactive) |
| N=C(N)c1ccc(-c2cc(Cl)cc(Cl)c2)cn1 | 96.4% (inactive) |
| CC(C)CC1NC(C)(C)CO1 (stereo not given) | 110% (inactive) |
| N/C(=N\S(=O)(=O)c1ccccc1)Nc1nc2ccccc2s1 | 101% (inactive) |
| FC(F)(F)c1cccc(-c2cn3c(ccc4ccccc43)n2)c1 | 95.4% (inactive) |
| COc1ccc(S(=O)(=O)NCCCNc2nccc(-n3ccc4cccnc43)n2)cc1 | -14.4% (active) |
| CCCCN(CCCC)c1ccc(C(=N)c2ccc(N(CCCC)CCCC)cc2)cc1 | -90.3% (active) |
| CCN1CCN(c2nc(NNC(=O)c3ccccc3)nc(N3CCN(C(c4ccccc4)c4ccccc4)CC3)n2)CC1 | 0.297% (active) |
| CCCCCCCC[C@@H](O)CC(=O)N[C@@H](CC(N)=O)C(=O)N[C@@H](CCC(N)=O)C(=O)N[C@@H](CC(=O)c1cc(C)cc(O)c1C(=O)c1c(O)cccc1O)CC(C)C | -12.3% (active) |
| c1ccc(-c2nnc(-c3ccccn3)s2)nc1 | 82.8% (inactive) |
| COc1ccc(NC(=O)CSc2nc(-c3ccc(OC)c(OC)c3)cc(-c3cc(OC)c(OC)c(OC)c3)n2)cc1 | 102% (inactive) |
| O=C(Nc1ccncc1)C(=O)c1cn(S(=O)(=O)c2ccc(Oc3ccccc3)cc2)c2ccccc12 | 102% (inactive) |
| CCc1cnc(=S)n(-c2ccccc2)c1 | 106% (inactive) |
| Cc1[nH]c2ccc(F)cc2c1CCNC(=O)C1CCN(C(=O)c2ccccc2)CC1 | 98.3% [25 µM] (inactive) |
| COc1cc(-c2nn(-c3cccc(NC(=O)Nc4cc(C(F)(F)F)cc(C(F)(F)F)c4)c3)cc2-c2ccncc2)ccc1Cl | -42.1% (active) |
| CC(C)CSc1nc(NN)c(C#N)c(-c2ccccc2)n1 | 107% (inactive) |

| Compound | growth |
| --- | --- |
| COc1ccc2c(c1)[nH]c(=O)c1c3cc(C)c(C)cc3cn21 | -33.5% (active) |
| CC1CCC(C)N(C)C1 (stereo not given) | 96.8% (inactive) |
| O=C(CSc1nc2ccccc2[nH]1)Nc1ccc(-c2nc3ccccc3s2)c(Cl)c1 | -58.1% (active) |
| Cc1ccc(-c2nc(C#N)c(S(=O)(=O)n3nc(-c4ccccc4)cc3N)o2)cc1 | 83% (inactive) |
| Cc1cc(C2(c3cc(C)c(O)cc3C)OS(=O)(=O)c3ccccc32)c(C)cc1O | 108% (inactive) |
| C/C(=C\c1ccc(OCC(=O)O)c(Cl)c1Cl)[N+](=O)[O-] | 102% (inactive) |
| Cc1cc(C)n(-c2nnc3n2N=C(c2ccc(-c4ccccc4)cc2)CS3)n1 | 30% (inactive) |
| Cc1ccc(NS(=O)(=O)c2cc(C)ccc2C)cc1 | 8.87% (active) |
| COc1cc([N+](=O)[O-])c2ncccc2c1O | -23.9% (active) |
| Cc1[nH]c2ccc(F)cc2c1CCNC(=O)C1CCN(C(=O)c2ccccc2)C1 (stereo not given) | 98.8% [25 µM] (inactive) |
| Cc1c(C(=O)/C=C/c2csc3ccccc23)[n+](=O)c2ccccc2n1[O-] | 62.9% (inactive) |
| COc1cc(-c2nn(-c3cccc(NC(=O)Nc4ccc(Cl)c(C(F)(F)F)c4)c3)cc2-c2ccncc2)ccc1Cl | -11.6% (active) |
| O=[N+]([O-])c1cccc(-c2nc3sccn3c2-c2ccnc(NCCCNS(=O)(=O)c3ccc(Cl)cc3)n2)c1 | 47% (inactive) |
| Nc1nc(=O)c2ccccc2s1 | 107% (inactive) |
| C=C[C@@H]1C[C@@H]2Cc3cc(F)ccc3N1O2 | 120% (inactive) |
| COc1ccc(C(=O)N2NC(=O)/C(=C/c3ccc(F)cc3)N=C2c2ccccc2)cc1 | 87.2% (inactive) |
| Cc1ccc(-c2cc3nc(-c4ccccc4)nc(C(Cl)Cl)n3n2)cc1 | 96.2% (inactive) |
| COc1ccc(-n2c(=S)sc3c(Cl)nc(C)nc32)c(OC)c1 | -18.8% (active) |
| O=c1cc/c(=N\Nc2ccccc2)c(=O)/c1=N/Nc1ccccc1 | 82.2% (inactive) |
| COc1cc(/C=C/C(=O)N2CCN(C(=O)/C=C/c3cc(OC)c(OC)c(OC)c3)CC2)cc(OC)c1OC | 97.1% (inactive) |
